Experimental data reported in the supplement of paper PMC11732987, “Enantioselective OTUD7B fragment discovery through chemoproteomics screening and high-throughput optimisation” (Communications Chemistry, 2025).

Key:
Assay in all cases: log2 ratio of Biotin-Ahx-Ub-VS probe labelling (fragment/DMSO); higher = less target engagement (more negative = stronger competition), active = hit call of the paper (q ≤ 0.05, log2 ratio ≤ -1)
Details in all cases: compound concentration: 200 uM; treatment time: 3 h
USP34 = USP34 (UniProt Q70CQ2)
How it was run: (§1)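 Triplicate samples of HEK293T lysate, 495 µg each, received fragment at 200 µM or vehicle for 3 h, followed by Biotin-Ahx-Ub-VS (0.5 µM final) for 1 h. After NeutrAvidin enrichment of labelled DUBs and LysC/trypsin digestion, peptides were run by diaPASEF LC-MS/MS. The values are average log2 fragment/vehicle ratios from global-median-normalised Spectronaut label-free quantities, tested by unpaired t-test on proteins having ≥2 unique peptides.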

USP36 = biological target: T1, USP36 (UniProt Q9P275)
T1 sequence (whole entry): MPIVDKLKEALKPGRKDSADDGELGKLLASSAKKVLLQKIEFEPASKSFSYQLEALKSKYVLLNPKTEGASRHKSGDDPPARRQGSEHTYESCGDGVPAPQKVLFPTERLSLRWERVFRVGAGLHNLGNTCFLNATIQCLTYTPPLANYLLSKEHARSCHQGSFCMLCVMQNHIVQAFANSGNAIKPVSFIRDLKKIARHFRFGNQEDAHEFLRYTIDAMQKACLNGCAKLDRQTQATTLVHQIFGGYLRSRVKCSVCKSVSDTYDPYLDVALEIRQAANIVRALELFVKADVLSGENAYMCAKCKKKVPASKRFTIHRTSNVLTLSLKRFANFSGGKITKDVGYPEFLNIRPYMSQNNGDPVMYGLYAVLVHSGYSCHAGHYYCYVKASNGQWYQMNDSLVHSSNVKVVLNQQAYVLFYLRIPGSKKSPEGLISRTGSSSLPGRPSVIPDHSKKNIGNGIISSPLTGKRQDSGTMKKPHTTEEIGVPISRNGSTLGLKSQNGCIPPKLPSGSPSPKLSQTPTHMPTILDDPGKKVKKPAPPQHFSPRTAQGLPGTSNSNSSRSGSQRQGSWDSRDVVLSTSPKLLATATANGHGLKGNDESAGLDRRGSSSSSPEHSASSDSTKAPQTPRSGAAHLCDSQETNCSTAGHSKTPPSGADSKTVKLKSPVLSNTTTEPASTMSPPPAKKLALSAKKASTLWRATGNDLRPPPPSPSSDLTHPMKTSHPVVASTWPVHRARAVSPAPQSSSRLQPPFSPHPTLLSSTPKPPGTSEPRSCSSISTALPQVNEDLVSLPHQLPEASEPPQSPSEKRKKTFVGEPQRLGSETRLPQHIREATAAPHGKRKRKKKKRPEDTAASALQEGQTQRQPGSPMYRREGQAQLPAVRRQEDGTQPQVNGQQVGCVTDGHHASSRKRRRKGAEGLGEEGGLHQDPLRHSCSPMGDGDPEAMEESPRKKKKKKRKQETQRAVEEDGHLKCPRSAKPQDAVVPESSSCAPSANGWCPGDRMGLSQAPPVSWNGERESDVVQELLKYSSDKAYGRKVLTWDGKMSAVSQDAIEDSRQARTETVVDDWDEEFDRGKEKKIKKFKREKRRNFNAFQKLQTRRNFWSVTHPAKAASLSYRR
How it was run: as §1

USP38 = biological target: T2, USP38 (UniProt Q8NB14)
T2 sequence (whole entry): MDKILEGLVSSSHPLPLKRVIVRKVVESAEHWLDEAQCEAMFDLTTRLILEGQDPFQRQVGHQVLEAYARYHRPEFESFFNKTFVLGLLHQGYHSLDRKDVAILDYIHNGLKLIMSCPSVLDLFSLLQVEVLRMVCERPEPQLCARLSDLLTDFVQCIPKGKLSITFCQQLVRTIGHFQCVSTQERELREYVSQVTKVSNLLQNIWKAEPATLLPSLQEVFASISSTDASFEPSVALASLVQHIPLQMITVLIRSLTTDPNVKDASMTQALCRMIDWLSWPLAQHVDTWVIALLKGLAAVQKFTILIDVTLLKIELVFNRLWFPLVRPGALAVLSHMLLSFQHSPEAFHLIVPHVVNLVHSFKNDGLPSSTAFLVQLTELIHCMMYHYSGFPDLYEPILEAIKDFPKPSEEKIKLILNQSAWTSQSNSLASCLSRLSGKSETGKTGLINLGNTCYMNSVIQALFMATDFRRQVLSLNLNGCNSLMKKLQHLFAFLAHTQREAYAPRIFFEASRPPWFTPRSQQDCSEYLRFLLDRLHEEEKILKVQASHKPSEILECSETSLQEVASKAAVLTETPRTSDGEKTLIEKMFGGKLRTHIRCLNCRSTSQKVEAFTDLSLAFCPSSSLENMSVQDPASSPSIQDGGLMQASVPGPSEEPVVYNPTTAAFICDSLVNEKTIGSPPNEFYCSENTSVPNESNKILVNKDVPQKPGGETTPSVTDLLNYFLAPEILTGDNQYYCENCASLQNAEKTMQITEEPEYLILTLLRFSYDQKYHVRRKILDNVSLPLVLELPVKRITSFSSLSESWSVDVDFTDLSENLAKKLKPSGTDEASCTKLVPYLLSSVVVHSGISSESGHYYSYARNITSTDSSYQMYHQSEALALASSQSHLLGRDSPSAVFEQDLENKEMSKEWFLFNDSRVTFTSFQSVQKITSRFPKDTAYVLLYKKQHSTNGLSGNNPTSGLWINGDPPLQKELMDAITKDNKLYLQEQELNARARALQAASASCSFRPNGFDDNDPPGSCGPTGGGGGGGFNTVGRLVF
How it was run: as §1

USP39 = biological target: T3, USP39 (UniProt Q53GS9)
T3 sequence (whole entry): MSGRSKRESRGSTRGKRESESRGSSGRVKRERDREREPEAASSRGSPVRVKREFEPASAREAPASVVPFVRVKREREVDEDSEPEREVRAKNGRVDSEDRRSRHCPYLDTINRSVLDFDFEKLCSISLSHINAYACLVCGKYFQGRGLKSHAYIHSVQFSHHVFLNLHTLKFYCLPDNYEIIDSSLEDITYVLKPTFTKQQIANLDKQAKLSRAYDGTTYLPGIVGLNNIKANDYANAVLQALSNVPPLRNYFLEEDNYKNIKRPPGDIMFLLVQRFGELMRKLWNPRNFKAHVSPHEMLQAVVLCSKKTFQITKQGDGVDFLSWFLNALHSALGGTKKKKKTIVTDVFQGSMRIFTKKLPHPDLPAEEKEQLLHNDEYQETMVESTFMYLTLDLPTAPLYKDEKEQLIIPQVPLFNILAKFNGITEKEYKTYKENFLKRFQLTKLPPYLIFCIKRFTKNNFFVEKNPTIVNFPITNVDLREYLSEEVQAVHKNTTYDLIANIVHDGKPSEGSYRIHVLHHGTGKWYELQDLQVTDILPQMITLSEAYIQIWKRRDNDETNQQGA
How it was run: as §1

USP4 = biological target: T4, USP4 (UniProt Q13107)
T4 sequence (whole entry): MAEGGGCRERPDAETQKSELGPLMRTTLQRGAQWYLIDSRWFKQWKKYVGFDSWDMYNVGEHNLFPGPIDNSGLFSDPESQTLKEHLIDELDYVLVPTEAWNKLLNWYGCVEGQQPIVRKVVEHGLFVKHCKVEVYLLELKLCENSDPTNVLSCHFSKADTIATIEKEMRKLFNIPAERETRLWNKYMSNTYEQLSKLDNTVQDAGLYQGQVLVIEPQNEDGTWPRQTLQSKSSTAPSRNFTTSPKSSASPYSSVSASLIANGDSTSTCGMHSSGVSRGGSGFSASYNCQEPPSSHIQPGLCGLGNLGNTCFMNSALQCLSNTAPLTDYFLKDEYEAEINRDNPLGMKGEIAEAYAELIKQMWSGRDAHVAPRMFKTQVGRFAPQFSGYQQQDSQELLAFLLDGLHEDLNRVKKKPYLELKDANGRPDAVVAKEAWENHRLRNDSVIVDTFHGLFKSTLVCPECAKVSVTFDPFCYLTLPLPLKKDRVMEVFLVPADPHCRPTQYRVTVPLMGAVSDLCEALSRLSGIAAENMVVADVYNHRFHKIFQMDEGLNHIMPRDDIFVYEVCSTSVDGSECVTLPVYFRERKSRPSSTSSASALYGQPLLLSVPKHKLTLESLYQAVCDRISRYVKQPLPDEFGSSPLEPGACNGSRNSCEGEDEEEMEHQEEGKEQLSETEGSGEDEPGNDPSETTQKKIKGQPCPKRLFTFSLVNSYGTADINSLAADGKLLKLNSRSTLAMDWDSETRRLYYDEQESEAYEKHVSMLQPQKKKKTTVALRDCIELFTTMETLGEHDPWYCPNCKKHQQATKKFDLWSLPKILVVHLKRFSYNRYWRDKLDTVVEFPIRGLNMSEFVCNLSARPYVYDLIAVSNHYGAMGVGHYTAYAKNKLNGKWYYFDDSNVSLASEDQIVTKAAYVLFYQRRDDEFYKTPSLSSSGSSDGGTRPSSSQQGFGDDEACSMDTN
How it was run: as §1

Measured: log2 ratio of Biotin-Ahx-Ub-VS probe labelling

Sequence of USP34 (Q70CQ2 whole entry, the tested form may be a part): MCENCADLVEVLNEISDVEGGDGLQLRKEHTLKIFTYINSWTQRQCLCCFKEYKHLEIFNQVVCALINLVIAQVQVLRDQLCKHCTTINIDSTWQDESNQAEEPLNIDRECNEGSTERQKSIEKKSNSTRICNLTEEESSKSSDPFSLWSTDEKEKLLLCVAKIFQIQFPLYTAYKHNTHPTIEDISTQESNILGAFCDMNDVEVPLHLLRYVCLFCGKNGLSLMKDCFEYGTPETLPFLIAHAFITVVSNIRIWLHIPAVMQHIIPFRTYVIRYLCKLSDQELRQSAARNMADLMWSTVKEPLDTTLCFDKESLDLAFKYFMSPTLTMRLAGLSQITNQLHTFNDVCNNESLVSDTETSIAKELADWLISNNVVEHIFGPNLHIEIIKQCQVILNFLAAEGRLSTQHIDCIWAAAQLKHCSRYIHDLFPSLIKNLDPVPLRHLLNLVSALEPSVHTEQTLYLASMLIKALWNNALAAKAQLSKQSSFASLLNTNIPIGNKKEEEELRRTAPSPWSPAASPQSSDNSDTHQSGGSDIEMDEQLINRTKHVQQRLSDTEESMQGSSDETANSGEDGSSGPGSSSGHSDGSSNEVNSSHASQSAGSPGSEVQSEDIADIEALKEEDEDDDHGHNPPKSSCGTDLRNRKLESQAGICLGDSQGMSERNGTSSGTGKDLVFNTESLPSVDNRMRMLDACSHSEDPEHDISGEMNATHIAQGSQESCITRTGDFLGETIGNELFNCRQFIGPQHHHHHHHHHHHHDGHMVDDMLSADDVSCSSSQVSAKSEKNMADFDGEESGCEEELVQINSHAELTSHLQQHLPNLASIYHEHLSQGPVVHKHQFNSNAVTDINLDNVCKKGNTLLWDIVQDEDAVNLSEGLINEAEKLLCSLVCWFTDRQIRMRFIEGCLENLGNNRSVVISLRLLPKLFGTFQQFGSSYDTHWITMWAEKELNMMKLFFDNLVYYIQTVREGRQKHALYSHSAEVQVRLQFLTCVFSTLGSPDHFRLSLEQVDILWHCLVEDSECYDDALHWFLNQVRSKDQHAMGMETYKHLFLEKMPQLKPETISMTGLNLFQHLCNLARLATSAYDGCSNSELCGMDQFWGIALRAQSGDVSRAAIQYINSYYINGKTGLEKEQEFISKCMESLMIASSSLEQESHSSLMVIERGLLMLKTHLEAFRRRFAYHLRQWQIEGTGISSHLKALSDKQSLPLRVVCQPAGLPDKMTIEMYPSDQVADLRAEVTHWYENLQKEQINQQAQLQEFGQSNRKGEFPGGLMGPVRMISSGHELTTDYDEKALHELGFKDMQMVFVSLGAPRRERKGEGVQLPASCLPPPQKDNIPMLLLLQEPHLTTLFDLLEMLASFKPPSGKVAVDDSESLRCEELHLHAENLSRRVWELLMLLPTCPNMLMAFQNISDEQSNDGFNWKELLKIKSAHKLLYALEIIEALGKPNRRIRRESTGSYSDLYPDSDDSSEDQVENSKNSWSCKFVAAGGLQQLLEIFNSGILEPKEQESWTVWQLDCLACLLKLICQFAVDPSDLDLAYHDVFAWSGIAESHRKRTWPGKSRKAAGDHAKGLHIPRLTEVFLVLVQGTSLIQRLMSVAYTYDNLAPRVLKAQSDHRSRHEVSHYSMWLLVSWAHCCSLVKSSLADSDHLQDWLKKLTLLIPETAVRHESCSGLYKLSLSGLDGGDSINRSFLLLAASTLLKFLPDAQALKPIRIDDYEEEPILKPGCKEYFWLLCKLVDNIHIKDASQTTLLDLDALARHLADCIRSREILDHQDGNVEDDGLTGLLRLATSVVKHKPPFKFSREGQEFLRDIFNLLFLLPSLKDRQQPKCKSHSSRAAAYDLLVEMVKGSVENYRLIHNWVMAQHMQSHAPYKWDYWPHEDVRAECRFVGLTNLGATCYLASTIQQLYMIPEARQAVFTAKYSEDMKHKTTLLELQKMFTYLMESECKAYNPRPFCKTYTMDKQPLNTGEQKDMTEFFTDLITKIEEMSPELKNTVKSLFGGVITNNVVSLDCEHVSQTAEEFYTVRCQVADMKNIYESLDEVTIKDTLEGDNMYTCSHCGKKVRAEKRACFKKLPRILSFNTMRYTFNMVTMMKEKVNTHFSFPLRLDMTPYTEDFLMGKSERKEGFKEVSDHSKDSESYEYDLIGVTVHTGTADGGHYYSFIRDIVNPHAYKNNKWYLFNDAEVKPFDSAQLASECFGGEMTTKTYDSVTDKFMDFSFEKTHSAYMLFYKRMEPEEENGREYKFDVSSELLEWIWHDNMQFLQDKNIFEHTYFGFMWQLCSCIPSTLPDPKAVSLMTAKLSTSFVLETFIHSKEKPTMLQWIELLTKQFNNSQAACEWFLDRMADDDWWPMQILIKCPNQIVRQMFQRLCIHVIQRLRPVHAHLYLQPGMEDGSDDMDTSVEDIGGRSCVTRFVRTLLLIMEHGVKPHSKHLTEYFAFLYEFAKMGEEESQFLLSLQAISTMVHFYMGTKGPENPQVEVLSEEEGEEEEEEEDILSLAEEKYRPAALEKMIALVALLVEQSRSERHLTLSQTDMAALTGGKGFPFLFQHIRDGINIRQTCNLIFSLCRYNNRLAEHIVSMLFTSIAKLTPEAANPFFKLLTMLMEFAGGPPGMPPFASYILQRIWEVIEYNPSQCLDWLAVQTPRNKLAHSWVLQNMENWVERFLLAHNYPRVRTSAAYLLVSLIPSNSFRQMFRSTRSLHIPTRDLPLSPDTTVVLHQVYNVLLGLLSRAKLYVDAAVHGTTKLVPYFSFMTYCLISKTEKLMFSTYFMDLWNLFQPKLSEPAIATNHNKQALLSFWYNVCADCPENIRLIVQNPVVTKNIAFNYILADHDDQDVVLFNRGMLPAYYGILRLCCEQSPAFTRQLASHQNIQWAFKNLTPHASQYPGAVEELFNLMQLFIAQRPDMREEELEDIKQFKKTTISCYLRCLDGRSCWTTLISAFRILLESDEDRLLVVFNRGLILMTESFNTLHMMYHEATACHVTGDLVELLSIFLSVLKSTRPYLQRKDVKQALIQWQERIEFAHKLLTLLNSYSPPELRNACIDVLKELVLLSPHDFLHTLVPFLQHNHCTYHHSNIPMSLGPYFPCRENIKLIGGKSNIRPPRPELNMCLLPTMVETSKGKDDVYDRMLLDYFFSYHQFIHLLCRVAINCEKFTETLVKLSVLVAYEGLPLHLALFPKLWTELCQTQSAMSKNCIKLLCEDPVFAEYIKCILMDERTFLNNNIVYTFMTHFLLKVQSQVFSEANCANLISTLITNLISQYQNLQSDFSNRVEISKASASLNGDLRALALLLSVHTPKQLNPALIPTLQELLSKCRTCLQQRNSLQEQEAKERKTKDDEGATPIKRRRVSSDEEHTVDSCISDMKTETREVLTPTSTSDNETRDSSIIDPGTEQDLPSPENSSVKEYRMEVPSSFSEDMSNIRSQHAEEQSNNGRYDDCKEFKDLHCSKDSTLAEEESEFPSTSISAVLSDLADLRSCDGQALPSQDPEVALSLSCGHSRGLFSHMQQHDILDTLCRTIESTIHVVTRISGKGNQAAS

O=C(CCl)N1CCC(C(O)c2ccc(F)cc2)CC1 (stereo not given)
inactive: USP34 -0.0791 | USP36 0.299 | USP38 0.282 | USP39 0.453 | USP4 0.032
